USP2a inh = USP2a (human) protease inhibition; O75604; USP2a enzymatic assay, qHTS inhibition; Potency, µM (titrated, usually from 38.3 µM), for inactives: at the top dose activity change, negative = inhibition, hits mostly inhibitors; actives 0.1% (n = 60,000); further: nearly all actives have a fitted effect of over 60% in size
Target sequence (O75604 whole entry, looked up): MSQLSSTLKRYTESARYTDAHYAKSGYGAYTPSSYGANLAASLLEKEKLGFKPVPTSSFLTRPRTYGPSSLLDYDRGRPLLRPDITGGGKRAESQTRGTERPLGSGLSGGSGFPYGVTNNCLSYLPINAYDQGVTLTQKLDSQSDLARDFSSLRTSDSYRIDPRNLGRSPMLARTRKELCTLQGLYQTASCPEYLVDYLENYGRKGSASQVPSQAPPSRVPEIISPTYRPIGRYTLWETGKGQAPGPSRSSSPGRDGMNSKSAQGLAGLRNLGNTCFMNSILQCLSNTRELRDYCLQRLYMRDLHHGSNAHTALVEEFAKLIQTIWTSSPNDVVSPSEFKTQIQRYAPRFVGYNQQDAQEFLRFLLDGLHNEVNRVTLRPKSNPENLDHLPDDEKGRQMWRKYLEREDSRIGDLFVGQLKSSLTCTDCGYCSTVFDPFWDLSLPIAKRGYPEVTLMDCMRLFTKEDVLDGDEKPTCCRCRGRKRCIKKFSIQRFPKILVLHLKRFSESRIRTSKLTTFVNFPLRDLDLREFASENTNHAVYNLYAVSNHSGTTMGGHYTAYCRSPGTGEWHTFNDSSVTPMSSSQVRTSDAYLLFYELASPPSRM
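USP2 core (20nM final) preincubated 30 min RT with compound, then Ub-PLA2 20nM and NBD C6-HPC 20uM final added; buffer 20mM Tris-HCl pH 8.0, 2mM CaCl2. Fluorescence Ex 460/Em 535 read at 0 and 2.5 h; normalized to NEM.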
15-hLO inh = blocks human 15-lipoxygenase activity. P16050. purified 15hLO-1, xylenol orange hydroperoxide absorbance. Potency, µM (highest dose often 57.1 µM), for inactives: at the top dose activity change, negative = inhibition, hits mostly inhibitors. actives 1.4% (n = 74,000); further: on the % scale 0 is the no-effect control and ±100 the full control effect; nearly all actives have a fitted effect of over 55% in size
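Readout: Fe(III)-xylenol orange absorbance, 573-to-405 nm ratio as reaction progress. Enzyme 40 nM purified human 15hLO-1, substrate 50 uM arachidonic acid, 6 min RT after 15 min compound preincubation; Hepes pH 7.5 buffer with Triton X-100.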
Tau filament bind = binds recombinant human tau filaments; P10636; recombinant tau filaments, thioflavin S fluorescence, 15 h; filaments grown with octadecylsulfate alongside compound; Potency, µM (highest dose often 57.1 µM), inactives show at the top dose activity change, negative = inhibition; actives 2% (n = 71,000); AID 596;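 further: on the % scale 0 is the no-effect control and ±100 the full control effect; actives lower thioflavin S fluorescence by blocking filaments or displacing dye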
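His-tagged recombinant human tau (exons 2, 3 and 10 included), 1 uM, was induced to fibrillize by 30 uM sodium octadecylsulfate with compound present. After 15 h at 37 C, thioflavine S fluorescence (ex 450, em 510 nm) was read.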
Hsp90 Hop PPI = changes Hsp90-Hop TPR2A binding signal, up or down. AlphaScreen TPR2A-His6 binding biotin-Hsp90 C-terminal peptide. Potency, µM (top dose mostly 57 µM), for inactives: top-dose activity change, negative = inhibition. actives 0.44% (n = 71,000); active means well fitted curve in either direction with a large enough effect; inconclusive means small, poorly fitted or top-dose-only effect, or another doubt; further: on the % scale 0 is the no-effect control and ±100 the full control effect
* = called active by the depositor; i = inactive; ? = inconclusive; . = no result shown; ! = not active in a repeat; [ ] = dose if it differs, or a comment. Shown are actives, neighbours in structure and some others; about 3.2% of the full set was active somewhere. Unless noted, the call rests on the fitted dose curve; in most records, active means well fitted curve in the direction sought with a large enough effect; inconclusive means small, poorly fitted or top-dose-only effect, or another doubt; inactive means no such curve, though single readings can be large; an effect the other way counts as inactive or inconclusive. Potency means the concentration at half of the fitted maximal effect.

SMILES	USP2a inh	15-hLO inh	Tau filament bind	Hsp90 Hop PPI
Cc1ccccc1-c1cncnc1N(C)Cc1ccco1	0.3%	-17.6%	9.8%	-7.7%
CCOC(=O)Cc1c(C)c2ccc(N(CC)CC)cc2oc1=O	-12.5%	-0.9%	271.8%	25.1µM*
COc1cc(C2c3c(oc4ccccc4c3=O)C(=O)N2c2ccc(C)cn2)ccc1O (configuration not stated)	.	-5.9%	12.6µM*	-9.6%
CC(C)(C)C1CCC2(CC1)C(C#N)=C(SCC(=O)NC1CCCCC1)NC(=O)C2C#N (configuration not stated)	33.5%	-10.0%	12.6µM*	-5.4%
O=C(NCCC1=CCCCC1)C1CCCN(S(=O)(=O)c2cccc3cccnc23)C1 (configuration not stated)	.	20µM*	0.9%	?
N[C@@H](Cc1c[nH]c2ccc(O)cc12)C(=O)O	-5.0%	?	-10.5%	-4.4%
CCCCc1c(C)nn(-c2nnc3c4ccccc4n(CC)c3n2)c1C	-7.6%	38.8%	2µM*	-12.4%
COC(=O)C1C(=O)C2=C(CC1C)NC(C)=C(C(=O)OC1CCCCC1)C2c1ccc(N(C)C)cc1 (configuration not stated)	41.0%	15.8µM*	25.1µM*	?
Cc1nc2cnc(N(C)C)nc2n(CCC#N)c1=O	3.1%	4.3%	1.4%	-8.2%
Cc1nn(-c2nc3ccccc3s2)c(C)c1Oc1ccccc1O	13.5%	15.8µM*	127.8%	-3.5%
O=C(NCCN1CCOCC1)c1cccc(Cl)c1	0.7%	-4.5%	6.5%	-2.7%
COc1ccccc1-c1nc(NCc2cnc(C)cn2)c2ccccc2n1	0.0%	15.8µM*	?	?
CC(=O)Nc1ccc(C(=O)Nc2ccc3c(c2)OCO3)cc1	15.2%	6.3%	20µM*	-21.7%
Cc1ccsc1/C=C\C1=NCCCN1C	-10.4%[17.1 µM]	2.9%[25.6 µM]	-1.2%[25.6 µM]	-1.4%[26 µM]
CO[C@@H]1/C=C\CC(=O)N[C@@H](C)C(=O)OC[C@@H](OC)[C@H](C)/C=C\CC(=O)OC[C@H]1C	.	9.7%[11.4 µM]	.	.
COc1ccc(Nc2cc(C(=O)NCCCN3CCN(C)CC3)c3ccccc3n2)c(OC)c1	0.3%	-15.9%	12.6µM*	-7.8%
Cc1noc(C(=O)Nc2ccc3c(c2)OCO3)c1Cl	.	-3.5%	10µM*	-9.2%
CC(C)C(NC(=O)C(Cc1ccc(O)cc1)NC(=O)C(NC(=O)C(F)(F)F)C(C)C)C(=O)O (configuration not stated)	-7.6%	-1.4%	.	.
COc1cccc(Cn2c(=O)c(-c3ccc(Cl)cc3)nc3cnc(OC)nc32)c1	141.8%	-0.3%	12.6µM*	-2.8%
N#CCCn1c(=O)c(-c2cccc(C#N)c2)nc2cnc(N3CCOCC3)nc21	198.0%	2.3%	59.6%	-3.8%
COc1ccccc1-c1nc(NC2CC2)c2ccccc2n1	101.3%	-17.2%	15.8µM*	-5.4%
O=C(Nc1cccc(F)c1)N1CC[C@@]2(CCCN(C(=O)c3ccncc3)C2)C1	7.8%	3.0%	4.9%	-1.4%
COc1cccc(-c2nc(NC3CC3)c3ccccc3n2)c1	51.8%	25.1µM*	55.7%	?
CC(=O)c1sc2ccccc2c1OC(=O)c1ccco1	-7.9%	-3.0%	8.3%	-1.5%
COc1cccc(Nc2ncc3ncc(=O)n(CCC#N)c3n2)c1	22.7%	2.2%	-7.1%	-3.2%
SMILES	USP2a inh	15-hLO inh	Tau filament bind	Hsp90 Hop PPI
CCOC(=O)c1c(N)sc(C(=O)Nc2ccc3c(c2)OCO3)c1C	14.5%	0.1%	-18.0%	-6.1%
CCOc1ccc(C2c3c(oc4ccccc4c3=O)C(=O)N2c2ccc(C)cn2)cc1OC (configuration not stated)	.	-1.1%	3.98µM*	-5.7%
CC(C)NC(=O)N1CCCC2(CCN(C(=O)c3csnn3)CC2)C1	?	-1.9%	-4.3%	-5.9%
O=C(Nc1nc(-c2ccccc2)cs1)C1CCCO1 (configuration not stated)	-1.8%	-11.6%	-10.4%	-2.3%
N#Cc1cccc(-c2nc(NCCN3CCOCC3)c3ccccc3n2)c1	100.4%	-1.3%	32.5%	-3.9%
COc1cccc(Cn2c(=O)c(-c3ccc(Cl)cc3)nc3cncnc32)c1	169.7%	-14.6%	25.1µM*	-11.9%
Cn1cccc1C(=O)OCC(=O)c1cc2ccccc2o1	30.3%	-6.8%	15.8µM*	-3.2%
COc1ccc(OC)c(S(=O)(=O)Nc2ccc(O)c3ccccc23)c1	12.8%	25.1µM*	25.1µM*	-11.5%
COc1ccccc1CNc1nc(-c2ccc(N(C)C)cc2)nc2ccccc12	4.8%	20µM*	i	-14.3%
COc1ccccc1-c1nc(NCc2ccccc2)c2ccccc2n1	29.1%	-1.8%	3.98µM*	-4.7%
COCn1c2ccccc2c2nnc(C(C)=O)nc21	.	5.2%[11.4 µM]	.	.
C/C(Cl)=C/CCl	.	-3.3%	5.0%	-3.5%
NCCSc1nc(-c2ccccc2)c(-c2ccccc2)o1	.	-2.5%[11.4 µM]	1.9%[11.4 µM]	-0.7%[11 µM]
N/C(CSc1nc(-c2ccccc2)c(-c2ccccc2)o1)=N\O	12.5%	12.6µM*	-0.3%	-9.6%
CC1CC[C@@]23CCC4(C)[C@@]5(C)CCC6C(C)(C)C(=O)CC[C@@]6(C)C5C=C[C@@]4(OC2=O)C3C1C (some centres not stated)	40.1%	-7.8%	.	.
O=C1c2ccccc2N(Cc2ccc(Cl)cc2)C2=NCCN12	.	-10.0%	.	.
COc1cccc(CC(NC(C)=O)C(=O)NC2CCN(c3nc(C)cc(C)c3C#N)CC2)c1 (configuration not stated)	23.2%	1.9%	11.5%	-3.6%
Cc1c(OC(=O)CNC(=O)OC(C)(C)C)ccc2c3c(c(=O)oc12)CCC3	23.3%	2.2%	21.9%	-1.2%
COc1cccc(Cn2c(=O)c(-c3cn(C)c4ccccc34)nc3cncnc32)c1	220.1%	-2.9%	5.5%	-5.8%
C=CCOC(=O)C(C(=O)CC)C(NC(=O)OC)c1ccc(F)cc1 (configuration not stated)	.	1.1%[11.4 µM]	.	.
C#CCCCCCCCCCCCC(=O)CC(O)COC(C)=O (configuration not stated)	-5.0%	-4.1%	.	.
COc1ccc(C(=O)Nc2nc(-c3cccs3)cs2)cc1	-2.6%	-25.1%	7.6%	1.5%
O=C(Nc1ccc2c(c1)OCO2)C1COc2ccccc2O1 (configuration not stated)	24.9%	-4.1%	12.6µM*	-5.8%
C1CCC(N=C(NC23CC4CC(CC(C4)C2)C3)N2CCOCC2)CC1	5.4%	-22.5%	-9.8%	1.7%
COc1ccc(Oc2ncc3nc(-c4cn(C)c5ccccc45)c(=O)n(CCC#N)c3n2)cc1	122.0%	6.6%	248.9%	5.01µM*
Cc1ccc(-n2nc(-c3ccc(N)cc3)cc2N)cc1	.	-1.9%	7.94µM*	-2.7%[2.3 µM]
COc1cc(C(=O)Nc2ccc(N(C)C)cc2)cc(OC)c1OC	5.3%	-9.2%	10µM*	-22.1%

Screening data as filed in PubChem BioAssay.
